Reference: PubChem BioAssay (NCI)
Where “and” joins values, the source holds several entries; their conditions need not be identical. Equal values may be shown once. Compounds without any hit were thinned out: in the full panel of roughly 83,000, 20% have a hit.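 Testing used 96-well plates and a 48-hour single-concentration exposure. Example: -40 means 40% of the starting cells died.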 Values without a mark were called inactive. Calls of active or inactive are those of the source. Rule for the calls: active = growth percent below 10; inactive = the rest.

test system: MDA-MB-468 breast; test: NCI-60 one-dose screen, 48 h (100 = growth as untreated, 0 = no growth, -100 = all killed); details: 10 µM unless noted

| SMILES | growth |
| --- | --- |
| Cn1c(=O)[nH]c2ccccc2c1=O | 107% |
| O=C(OCCCCOC(=O)n1cnc2ccccc21)n1cnc2ccccc21 | 112% |
| COC(=O)c1ccc(CSc2nnc(-c3ccncc3)o2)cc1 | 115% |
| Oc1ccc(/C=N\Nc2ccccn2)c(O)c1 | 9.5% (active) |
| Nc1nc(I)c2ncn(C3OC(CO)C(O)C3O)c2n1 (stereo not given) | 115% |
| C=C1C(=O)O[C@H]2[C@H]1CC/C(COC(=O)CCC(=O)OC/C1=C/CC[C@@]3(C)O[C@H]3[C@H]3OC(=O)C(=C)[C@@H]3CC1)=C\CC[C@@]1(C)O[C@@H]21 | -39% (active) |
| Cc1cccc2sc(/N=C(\N)C(Cl)(Cl)Cl)nc12 | 110% |
| CC(=O)C(CO)C(=O)Nc1ccccc1 (stereo not given) | 104% |
| NNc1ccc(S(N)(=O)=O)cc1 | 100% |
| O=[N+]([O-])c1ccc(N=Nc2c(Cl)cc(O)cc2Cl)cc1 | -11.7% (active) |
| CCOC(=O)c1cc2c(n1C)-c1nc(NC(C)=O)sc1CCC2 | 79.8% |
| CC(C)Sc1nc(-c2ccccc2)c(C#N)c(N2CCOCC2)n1 | 80.9% |
| ClCCOCCn1cnc2c(Cl)nc(Cl)nc21 | -35.7% (active) |
| Oc1ccc(-c2nc(-c3ccc4oc5ccc(-c6[nH]c(-c7ccc(O)cc7)nc6-c6ccccc6)cc5c4c3)c(-c3ccccc3)[nH]2)cc1 | 6.14% (active) |
| CCNc1nc(S(=O)(=O)CC)nc2ccccc12 | 76.4% |
| NCCOc1ncccc1/C=C1\c2ccccc2-c2ccc([N+](=O)[O-])cc21 | -39.2% (active) |
| CCOC(=O)C1=C(C(=O)c2ccccc2)C(c2cccc([N+](=O)[O-])c2)C(C(=O)c2ccccc2)=C(C(=O)OCC)N1 | 83.2% |
| COc1ccc(C(=O)c2sc3nc4c(cc3c2N)CCCC4)cc1OC | -5.94% (active) |
| CCN1CCOC1C(C)C (stereo not given) | 109% |
| O=C(CNC1C2CC3CC(C2)CC1C3)Sc1nnc2sc3ccccc3n12 (stereo not given) | 102% |

| SMILES | growth |
| --- | --- |
| O=C(Oc1ccccc1[N+](=O)[O-])C1CCCN1C(=O)OCc1ccccc1 (stereo not given) | 97.3% |
| CCOP(=O)(OCC)OC[C@]12CCC(C)(C)CC1C1=CC[C@@H]3[C@@]4(C)CCCNC(C)(C)[C@@H]4CC[C@@]3(C)[C@]1(C)CC2 (stereo not given in full) | 53.5% |
| CCCCSC1=C(Cl)CN(c2ccc(Cl)cc2)C1=O | 77.9% |
| CN1C(=O)/C(=C/c2ccc(C(=O)Nc3ncc(Cc4cc(Cl)ccc4Cl)s3)cc2)SC1=S | 44.2% |
| COc1ccc2nc3cc(Cl)ccc3c(N3CCN(c4ccnc(Nc5ccc(F)cc5)n4)CC3)c2c1 | 63.8% |
| Cn1c(-c2ccc(Br)cc2)c(O)c(=O)c2c(F)cccc21 | 39.7% |
| CCn1nc(-c2ccccn2)c2cccnc2c1=S | 48.8% |
| C=C(C)CCCC(C)CC#N (stereo not given) | 93.3% |
| N#C/C(=C\c1ccc(-c2ccc(Cl)cc2)o1)c1nc(-c2ccco2)cs1 | -26.7% (active) |
| CCCCCCCCCCNC(=O)CI | -40.5% (active) |
| O=C(OCc1ccc2c(Cl)cc(Cl)c(O)c2n1)c1cc2ccccc2[nH]1 | -73.1% (active) |
| Cn1c(=O)c2[nH]c(CCCCCCCCc3nc4ccccc4[nH]3)nc2n(C)c1=O | 10.7% and 21.7% |
| NC(=O)c1cccc(-n2ccc3cc(NC(=O)Nc4ccc(N5CCOCC5)c(C(F)(F)F)c4)ccc32)n1 | 0.818% (active) |
| Cc1ccc2cc3c(N)c4c(C)ccc(C)c4nc3nc2c1 | 29.9% |
| CCCC(=O)OCC(COC(=O)CCC)OC(=O)CCC | 89% |
| Cc1ccc(C(C(N)=O)C(C(N)=O)c2ccccc2)cc1 (stereo not given) | 105% |
| O=C(O)COc1ccc([N+](=O)[O-])cc1Cl | 104% |
| CCOC(=O)c1ccc[nH]1 | 100% |
| O=C(/C=C/c1ccccc1Br)c1cccc(OCCCCOc2cccc(C(=O)/C=C/c3ccccc3Br)c2)c1 | 95.4% |
| CCOC(=O)c1c(NC(=O)c2ccccc2)sc2c(O)c(CN(CC)CC)ccc12 | -2.82% (active) |
